Rows were chosen to be rich in hits. Some 9.3% of all compounds tested hit in one or more screens of this group.
FLuc modulator: firefly luciferase modulation, counter-screen for miR-21 project. purified FLuc, Km substrates, luminescence inhibition. P08659. Potency, µM (titrated, usually from 57.5 µM), for the others: at the top dose activity change, negative = inhibition, usual class: inhibitors. AID 588342. 360,000 tested, 6.9% active;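 further: plate controls were vehicle for no effect and reference inhibitor for full effect; nearly all actives have a fitted effect of over 55% in size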
Target sequence (P08659 whole entry, looked up): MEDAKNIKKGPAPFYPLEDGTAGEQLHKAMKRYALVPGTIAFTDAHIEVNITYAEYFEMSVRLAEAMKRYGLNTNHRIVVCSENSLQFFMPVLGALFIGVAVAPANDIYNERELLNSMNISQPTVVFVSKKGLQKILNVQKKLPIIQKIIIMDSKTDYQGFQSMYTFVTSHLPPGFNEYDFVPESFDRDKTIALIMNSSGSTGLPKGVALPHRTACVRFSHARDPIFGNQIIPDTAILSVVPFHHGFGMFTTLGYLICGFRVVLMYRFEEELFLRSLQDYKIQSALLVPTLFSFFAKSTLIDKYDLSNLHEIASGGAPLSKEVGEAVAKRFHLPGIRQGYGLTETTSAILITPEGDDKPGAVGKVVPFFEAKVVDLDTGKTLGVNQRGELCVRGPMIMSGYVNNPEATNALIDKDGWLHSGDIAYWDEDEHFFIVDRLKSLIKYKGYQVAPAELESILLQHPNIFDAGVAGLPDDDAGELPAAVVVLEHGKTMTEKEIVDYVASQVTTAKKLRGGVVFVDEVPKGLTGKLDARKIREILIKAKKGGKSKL
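Purified P. pyralis luciferase (10nM final) with 10uM D-luciferin and 10uM ATP (Km levels) in 50mM Tris acetate pH 7.5, 10mM Mg acetate, 0.01% Tween-20, 0.05% BSA; qHTS 6-point titration, ~60 µM downward; luminescence read.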
ELG1 genotoxic: inducers of genotoxicity in HEK293T ELG1-luciferase cells. Potency, µM (highest dose often 46 µM), without a hit: at the top dose activity change, positive = activation, actives largely listed as activators. 330,000 tested, 1.3% active. HEK293T ELG1-luciferase reporter, luminescence, 16 h; further: % of control where 0% means no effect; nearly all actives have a fitted effect of over 60% in size
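DMSO vehicle served as control against compound-treated ELG1-luciferase HEK293T cells; exposure lasted 16 hr at 37 °C and 5% CO2, followed by ONE-Glo luminescence detection after 30 min.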
Rab9 promoter act: activates the Rab9 promoter; AID 485297; Huh7 Rab9 promoter-luciferase reporter, luminescence, 24 h; Potency, µM (highest dose often 9.22 µM), for the others: top-dose activation, negative = inhibition, most hits filed as activators; 320,000 tested, 2.8% active; further: % of control where 0% means no effect; nearly all actives have a fitted effect of over 60% in size
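Stable Rab9-luc Huh7, 1500 cells/well, 2 h settle; cmpd in DMSO, 24 h, 37 °C/5% CO2; luciferase reagent 10 min RT; luminescence.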
SMN2 splice enh: increases expression of the SMN2 splice variant. Potency, µM (series often up to 46.1 µM), inactives show top-dose activity change, positive = activation, most hits filed as activators. 210,000 tested, 2.8% active. HEK293 SMN2-luciferase splicing reporter, luminescence, 30-36 h. AID 1458; further: % of control where 0% means no effect; nearly all actives have a fitted effect of over 55% in size
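HEK293 cells carry an SMN2 minigene-luciferase reporter in which exon 7 inclusion puts luciferase in frame. Cells were seeded at 2000 cells/well, attached for 10-12 hours, then exposed to compounds for 30-36 hours at 37C before ONE-Glo luminescence.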
NPC1 prom act: activators of NPC1 promoter; Huh7 NPC1 promoter luciferase reporter, 24 h; Potency, µM (top dose mostly 9.22 µM), inactives show at the highest dose activation, usual class: activators; 320,000 tested, 2.4% active; AID 485313; further: % of control where 0% means no effect; nearly all actives have a fitted effect of over 60% in size
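Quantitative HTS used a cell-based reporter: Huh7 cells stably bearing the NPC1 promoter upstream of luciferase were treated with compounds for 24 h, and promoter activation was read as luminescence.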
ELG1 repair inh: blocks ELG1-dependent DNA repair in HEK293T cells; HEK293T ELG1-luciferase reporter, luminescence, 16 h; DNA damage induced by 5-fluorouridine; Potency, µM (top dose mostly 46.1 µM), for inactives: top-dose activity change, negative = inhibition, hits mostly inhibitors; 330,000 tested, 2.3% active; AID 504467; further: on the % scale 0 is the no-effect control and ±100 the full control effect; nearly all actives have a fitted effect of over 55% in size
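HEK293T cells expressing luciferase-tagged ELG1 (2,000/well) received 5-Fluorouridine plus compound or DMSO for 16 hr at 37 °C. Luciferase was read by ONE-Glo luminescence after 30 min at room temperature.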
The depositor's hits bear a star. The call rests on the fitted dose curve; in most records, active means well fitted curve in the direction sought with a large enough effect; inconclusive means small, poorly fitted or top-dose-only effect, or another doubt; inactive means no such curve, though single readings can be large; an effect the other way counts as inactive or inconclusive. Potency means the concentration at half of the fitted maximal effect.

`CC1CCCCN1C(=O)CCc1nnc(Cc2c[nH]c3ccccc23)o1` (centres undefined) gave FLuc modulator -2%, ELG1 genotoxic 0%, Rab9 promoter act -1%, NPC1 prom act -4% and ELG1 repair inh 14%.
`CC1=CC(=O)CC(C)(C)[C@@]1(O)/C=C/[C@@H](C)O[C@@H]1O[C@H](CO)[C@@H](O)[C@H](O)[C@H]1O` gave ELG1 genotoxic 1% and ELG1 repair inh 2%.
For NC(=O)c1ccc(NC(=O)c2cnc3ccccc3n2)cc1 the results were FLuc modulator inconclusive, ELG1 genotoxic inconclusive, Rab9 promoter act 2.5µM*, NPC1 prom act inconclusive and ELG1 repair inh inconclusive.
`CCN(CC)C(=O)CSc1nc2ccccc2c(=O)n1Cc1ccco1` gave FLuc modulator -3%.
`O=C1CN(C(=O)c2ccccc2[N+](=O)[O-])C(c2ccccc2)c2cc(Br)ccc2N1` (centres undefined) gave FLuc modulator 2%, ELG1 genotoxic -4%, Rab9 promoter act 1%, NPC1 prom act 2% and ELG1 repair inh 18µM*.
For CC(=O)Nc1ccc(NC(=O)CSc2ccc(C)cc2)cc1 the results were FLuc modulator 0%, ELG1 genotoxic 5%, Rab9 promoter act -3%, SMN2 splice enh 0%, NPC1 prom act -1% and ELG1 repair inh 0%.
COc1ccc(/C=C/C(=O)Nc2ccccc2C(F)(F)F)cc1OC was read as FLuc modulator 4%, ELG1 genotoxic 4%, Rab9 promoter act 12%, NPC1 prom act -5% and ELG1 repair inh 12%.
Screening N/C(=N\OC(=O)c1ccco1)c1ccccn1 returned FLuc modulator 8.5µM*, ELG1 genotoxic inconclusive, Rab9 promoter act 29%, SMN2 splice enh inconclusive, NPC1 prom act 20% and ELG1 repair inh inconclusive.
`CC(=O)Nc1cccc(N/C=C(\C=O)c2nc3ccccc3o2)c1` gave FLuc modulator 19µM*, ELG1 genotoxic 11%, Rab9 promoter act 19%, SMN2 splice enh inconclusive, NPC1 prom act 15% and ELG1 repair inh inconclusive.
CN(C)/C=N/C(=S)Nc1ccc(Cl)cc1Cl was read as FLuc modulator 19µM*, ELG1 genotoxic 21µM*, Rab9 promoter act inconclusive, SMN2 splice enh inconclusive, NPC1 prom act inconclusive and ELG1 repair inh inconclusive.
`O=C(NC1CC1)c1cc(-c2ccccn2)nc2ccccc12` gave FLuc modulator 1%, ELG1 genotoxic 1%, Rab9 promoter act -11%, NPC1 prom act 0% and ELG1 repair inh 26%.
O=C(c1ccccc1-c1nc(-c2ccc(Cl)cc2)no1)N1CCCC1 was read as FLuc modulator 19µM*, ELG1 genotoxic inconclusive, Rab9 promoter act 3.2µM*, SMN2 splice enh -15%, NPC1 prom act inconclusive and ELG1 repair inh inconclusive.
`COc1ccc(/C(C)=N/Nc2ccc(F)cc2F)c(O)c1` gave FLuc modulator 11µM*, ELG1 genotoxic inconclusive, Rab9 promoter act inconclusive, SMN2 splice enh inconclusive, NPC1 prom act 10% and ELG1 repair inh inconclusive.
For CC(C)Oc1ccc(CNC(=O)c2ccc(NC(=O)c3nsc4ccccc34)cc2)cc1 the results were FLuc modulator 7.6µM*.
For COc1ccc(C(=O)CSc2nnc(-c3cc(C)cc(C)c3)o2)cc1 the results were FLuc modulator 0%, ELG1 genotoxic 0%, Rab9 promoter act 0%, SMN2 splice enh -12%, NPC1 prom act -3% and ELG1 repair inh -4%.
For O=C(NCC(c1ccc2c(c1)OCO2)N1CCOCC1)C(=O)Nc1cccc(Cl)c1 (centres undefined) the results were FLuc modulator 5%.
CC(=O)Nc1cccc(OCCCNC(=O)c2ccc(C(C)(C)C)cc2)c1 was read as FLuc modulator 19µM*, ELG1 genotoxic 0%, Rab9 promoter act 17%, NPC1 prom act 14% and ELG1 repair inh 6%.
For O=C(Nc1cccnc1)c1ccccc1O the results were FLuc modulator 15µM*, ELG1 genotoxic 18%, Rab9 promoter act 0%, SMN2 splice enh -15%, NPC1 prom act 13% and ELG1 repair inh inconclusive.
CN1CCN(CC(=O)Nc2ccccc2C(F)(F)F)CC1 was read as FLuc modulator 2%, ELG1 genotoxic -7%, Rab9 promoter act -4%, NPC1 prom act 1% and ELG1 repair inh -13%.
`COc1ccc(-n2nnnc2SCC(=O)c2ccc3c(c2)OCCO3)c(OC)c1` gave FLuc modulator inconclusive, ELG1 genotoxic 0%, Rab9 promoter act -2%, SMN2 splice enh -46%, NPC1 prom act -1% and ELG1 repair inh -9%.
N#Cc1c(N2C(=O)Nc3ccccc3N2O)sc2c1CCCC2 was read as FLuc modulator 13µM*, ELG1 genotoxic 11%, Rab9 promoter act 8%, SMN2 splice enh -7%, NPC1 prom act 18% and ELG1 repair inh inconclusive.
CCOc1ccc(NC(=O)C2CCCN(S(=O)(=O)c3cnc[nH]3)C2)cc1 (centres undefined) was read as FLuc modulator 3%, ELG1 genotoxic 1%, Rab9 promoter act -6%, NPC1 prom act 1% and ELG1 repair inh 4%.
For c1ccc(CNc2ncnc3c2cnn3Cc2ccccc2)cc1 the results were FLuc modulator 6%, ELG1 genotoxic 1%, Rab9 promoter act -7%, SMN2 splice enh 11µM*, NPC1 prom act -23% and ELG1 repair inh -28%.
COc1ccc(NC(=O)CN(C)C(=O)CCNC(=O)c2ccccc2OC)cc1 was read as FLuc modulator -3%, ELG1 genotoxic 2%, Rab9 promoter act -6%, NPC1 prom act -1% and ELG1 repair inh 5%.
`O=C(Nc1scc(-c2ccc(F)cc2)c1C(=O)O)c1ccco1` gave FLuc modulator 17µM*, ELG1 genotoxic inconclusive, Rab9 promoter act 24%, SMN2 splice enh inconclusive, NPC1 prom act 26% and ELG1 repair inh inconclusive.
For CCn1c(C(=O)N2CCC(C(=O)NCCc3ccccc3)CC2)cc2sccc21 the results were FLuc modulator -4% and SMN2 splice enh -20%.

High-throughput results from PubChem.
